Reference: ChEMBL document CHEMBL4513216, “Probing the Open Global Health Chemical Diversity Library for Multistage-Active Starting Points for Next-Generation Antimalarials” (ACS Infect Dis, 2020)
Out of some 69,000 compounds screened, about 8,600 (12%) showed an effect of 50% or more. Only a selection was taken, and strong results are over-represented in it overall.

The compounds below were run on Plasmodium berghei (assay: Screen against P. berghei liver stage (PbLuc), transformed with Luciferase, at 10uM). Details: tested at 10 uM.
Format: functional, HepG2

Row | Compound | INHIBITION [%]
1 | Cc1nccn1CCN(C)C(=O)c1cn(-c2ccccc2)nn1 | -32.6
2 | COc1ccc(C2=CN=C(C(F)(F)F)CC2N)cc1 (stereo not given) | -0.371
3 | COC(=O)C(C)N1CCCc2cc(OC)ccc2C1 (stereo not given) | 59.2
4 | CCCc1n[nH]c(C2CN(C(=O)CCCn3cccn3)CCO2)n1 (stereo not given) | 1.81
5 | Cc1nc2n(n1)CC(NCc1csc(-c3ccsc3)n1)CC2 (stereo not given) | 22.55
6 | CC(=O)Nc1cccc(Cn2nc(C)nc2C)c1 | 39.7
7 | CN(C)c1cc(C2CCCN(Cc3cnn(C)c3)C2)ccn1 (stereo not given) | 3.85
8 | Cn1ccc(CNC(=O)Nc2ccc(S(=O)(=O)C(F)F)cc2)c1 | 30.4
9 | Cn1cc(CC(=O)N2CCCC(c3cc(C(F)(F)F)[nH]n3)C2)cn1 (stereo not given) | 7.97
10 | O=C(O)c1ccn(-c2ccccc2NS(=O)(=O)c2cccc(F)c2)n1 | 30.3
11 | O=C(CCN1CCCC1c1cccc2c1OCCO2)N1CCOCC1 (stereo not given) | 57.7
12 | c1cc2cc[nH]c2c(CC2CN(Cc3cscn3)C2)n1 | 53.6
13 | Cn1cc(CN2CCn3cnc(COCC4CC4)c3C2)cn1 | 5.63
14 | COc1ccc2c(c1)OCC(Cc1cnc(N)c(C)c1)C2 (stereo not given) | 55.9
15 | Cc1cc(N2CCN(C(=O)c3cnn(C(C)C)c3)CC2)cc(C)n1 | 3
16 | CNCc1ccc([C@@H]2CN(C)C[C@H]2C(N)=O)cc1 | 49.5
17 | Cc1csc(N2CCCN(C(=O)c3occc3C)CC2)n1 | 46.2
18 | COc1cccc(CN2CCc3nc(C(N)=O)sc3CC2)c1 | 2.41
19 | COc1ccc(Oc2ncccc2NC(=O)N2CCOCC2C)cc1 (stereo not given) | 28.7
20 | COCc1ccc(C(=O)N2CCC(Oc3ccccc3)(C(=O)O)CC2)o1 | -11.6
21 | O=C(Cc1ccccc1)N1CCC2(CC1)CN(c1ncccn1)CCO2 | 50.9
22 | CCCNC(=O)N1CCC(c2nnc(Cn3cccn3)n2C2CC2)CC1 | -50.7

Row | Compound | INHIBITION [%]
23 | Cc1nn(C)c(Cl)c1C1CCCN1C(=O)c1ccc(O)nc1 (stereo not given) | 48.1
24 | O[C@@H]1CN(Cc2cnccn2)C[C@H]1Oc1ccccc1 | -10.5
25 | Cc1nn(C)c(N(C)C)c1CNCc1ccc(OCCN(C)C)cc1 | 27.6
26 | O=C(c1cc(F)ccc1O)N1CCN(C2CCOCC2)CC1 | 3.84
27 | CCn1c(C)nnc1SCCNC(=O)c1cnc(C(C)(C)C)nc1O | 23.6
28 | CCO[C@@H]1CC[C@H]2[C@H]1OCCN2CCOCc1ccccc1 | 41.2
29 | O=C(Cc1ccc2c(c1)CCCC2)N[C@@H]1CC[C@@H](n2ccnc2)[C@@H]1O | 64.9
30 | CCc1ncncc1C(=O)N1CCCN(Cc2ccccc2C)CC1 | 19.6
31 | COc1ccccc1C1SCC(=O)Nc2n[nH]cc21 (stereo not given) | 42.6
32 | c1ccc(OCCCN2CCN(c3ccc4nncn4n3)CC2)cc1 | 86.1
33 | NC(=O)c1cc2c(nc1CCOc1ccc(F)cc1)CCC2 | 31.2
34 | CCNC(=O)[C@@H]1CCCN1C1(C(=O)NC)CCCCC1 | 10.5
35 | CN(C)C(=O)N1CCc2c(CNc3ncccn3)cncc2C1 | 6.38
36 | Cc1ccc(S(=O)(=O)N(CCO)C2CC2)cc1N(C)C | 21.3
37 | O=C(NCCc1noc(-c2ccccn2)n1)NCC1CCCC1 | -18.3
38 | Cc1nc(CN2CCC(C(=O)O)(n3ccc(-c4ccco4)n3)CC2)co1 | 5.14
39 | COCC(=O)NCCn1nc(-c2cc(C)oc2C)ccc1=O | -0.275
40 | Cn1cc(CN2CCC3(CCN(c4cnn(C)c4)C3=O)C2)cn1 (stereo not given) | 14.8
41 | Cc1cc(C)c(CNC(=O)CCC2CCCO2)c(=O)[nH]1 (stereo not given) | 11.45
42 | O=C(NC1CCCCC1)N1CCCC1c1nnc2n1CCNC2 (stereo not given) | 32.5
43 | O=C1CC[C@H]2[C@H](CCN2c2ncc(F)cn2)N1c1cccnc1 | 0.542
44 | CCn1cnnc1C1CCN(C(=O)CCCOc2ccccc2)CC1 | 60.9

Row | Compound | INHIBITION [%]
45 | Cc1nnc(CN2CCN(C(C)c3nc(C4CC4)no3)CC2)o1 (stereo not given) | -33.7
46 | Cc1ncc(CN2CC[C@@](C)(O)[C@H](Oc3cccc(F)c3)C2)cn1 | 56
47 | CCOc1ncccc1CNC(=O)NC1CCOc2ccccc21 (stereo not given) | 52.5
48 | Fc1cc(CNCCn2cccn2)ccc1-n1cncn1 | 50.8
49 | CC(NC(=O)NC1CC1)c1nc(-c2ccccc2)cs1 (stereo not given) | 11.5
50 | NC1CCC(NC(=O)c2ccc3nc(-c4ccc(F)cc4)cn3c2)CC1 (stereo not given) | 24.7
51 | CCOCC1CN(C(=O)c2cnoc2C)Cc2cnn(C)c21 (stereo not given) | -11.2
52 | CCCc1cc(NC2CCc3nc(CC)nn3C2)n2ncnc2n1 (stereo not given) | 16.6
53 | COc1cc(C#N)ccc1OCC(=O)NS(=O)(=O)c1cccnc1 | 19.4
54 | Cc1ccc(N2C[C@H]3OCC[C@H]3[C@H](C(=O)NCC3CC3)C2)nn1 | 49.7
55 | CS(=O)(=O)N1CCn2c(C(=O)N3CCOCC3)cnc2C1 | 52.6
56 | CC(C)(C)C(=O)N1CCCc2c(cnn2-c2ccccc2)C1 | -43.9
57 | CC(C)C(N)C1=NC(=C2N=CN=N2)NO1 (stereo not given) | 8.11
58 | CN(C)[C@H]1COC[C@@H]2CN(Cc3ccc4c(c3)OCO4)C[C@@H]21 | 12.1
59 | O=C(c1c[nH]c(=O)[nH]c1=O)N1CCCC(c2cnccn2)C1 (stereo not given) | 53
60 | O=C(Cc1ccsc1)N1CCCC(c2cc(C(F)F)n3ncnc3n2)C1 (stereo not given) | 28
61 | CN(Cc1cnccn1)C(=O)c1ccnc(OC2CCC2)c1 | 36.3
62 | CCS(=O)(=O)CC(=O)NC(C)c1ccc(F)cc1F (stereo not given) | 47.5
63 | O=C(C1CCOCC1)N1C[C@@H]2C[C@@H](c3nc(C4CC4)cs3)O[C@@H]2C1 | 31.8
64 | CC(C)CCN1C[C@@H]2C[C@H](C(=O)NCC(C)C)[C@H](C1)O2 | 61.3
65 | Cc1ccc(OCC(=O)N2CCOCC(O)(CN3CCCC3)C2)cc1C (stereo not given) | 37.9
